Measurements taken from PubChem BioAssay AID589 (National Center for Advancing Translational Sciences (NCATS), 2007).
Out of some 59,000 compounds screened, about 6,200 (11%) were called active. Not shown: some 9% with an inconclusive outcome. No stated cut-off is given here; in the data, active means max dye-equivalent concentration above about 10 nM; inconclusive means mostly about 1.1 nM to 9.6 nM; inactive means weaker than that. The full list was thinned out, with actives kept by preference. The source holds several records for some structures; these can differ, active in one and inactive in another.

Assay: qHTS Assay for Spectroscopic Profiling in 4-MU Spectral Region
Settings: compound autofluorescence, 340/450 nm, 4-MU equivalents; stronger effect = higher value
Source text: NIH Molecular Libraries Screening Centers Network [MLSCN] NIH Chemical Genomics Center [NCGC] […] Occasionally, the artifactual effect may originate from the compounds own spectral or other biophysical properties which generally tend to track its assay concentration. Pre-screening/profiling the library with respect to the compounds spectral properties should help one exclude false positives early on. While the most informative fluorescent profiling data set is obtained by performing a full excitation and emission scan of each well by using a monochromator-based plate reader, such an approach is practical only on a very limited scale as scanning each well requires long time. An alternative approach, applied here, is to perform plate reader scans using selected excitation and emission wavelength pairs to generate a multidimensional relational database that correlates compound concentration and the respective relative fluorescence intensity at a given wavelength set. A standard curve of 4-methylumbelliferone (4-MU) present on each plate as six-point concentration series, was used to compute a normalized fluorescence response, termed dye-equivalent concentration, for each compound at each concentration.
NCGC Assay Protocol Summary: Buffer: 100 mM Tris buffer, pH 8.0 Dye standard plate: The wells in columns 1 through 4 of a Kalypsys polypropylene 1536-well compound plate were filled with standard solutions of fluorophore corresponding to the spectral region of interest. Solutions of 4-MU were placed in the following wells: A1, B1: 3 mM, A2, B2: 300 uM, A3, B3: 30 uM, A4, B4: zero (DMSO), C1, D1: 3 uM, C2, D2: 900 nM, C3, D3: 300 nM, C4, D4: zero (DMSO). Assay Steps: Six uL of buffer were dispensed to 1536-well Greiner black plates. Compounds and dye standards (23 nL) were transferred via Kalypsys PinTool. The plates were incubated for 15 min at room temperature, and then read on ViewLux (Perkin-Elmer) High-throughput CCD imager using 340 nm and 450 nm excitation and emission filter set. Keywords: NIH Roadmap, MLSCN, MLI, MLSMR, qHTS, NCGC, Fluorescent Profiling, 4MU, 4-MU

Max dye-equivalent concentration, active:
COC(=O)c1ccc(C2C3=C(Nc4nnnn42)c2ccccc2OC3)cc1 (stereo not drawn) 59 nM
CCOC(=O)c1[nH]c2ccc(C)cc2c1N=C(C)N(C)C 31 nM
C[N+](C)(CCCCCC[N+](C)(C)CCCN1C(=O)c2cccc3cccc(c23)C1=O)CCCN1C(=O)c2cccc3cccc(c23)C1=O 260 nM
O=C(CC1Nc2ccccc2NC1=O)Nc1ccccc1 (stereo not drawn) 89 nM
COc1ccc(CCn2c(-c3ccco3)nc3nc4ccccc4nc32)cc1OC 40 nM
Fc1ccc(-c2ccc(-c3nn4c(-c5ccco5)nnc4s3)o2)cc1 51 nM
Cc1nc2cnc(N3CCN(C)CC3)nc2n(C[C@H]2CCCO2)c1=O 48 nM
CCNc1ncc2ncc(=O)n(Cc3cccc(OC)c3)c2n1 14 nM
CCN(CC)CCNC(=O)c1cc(S(C)(=O)=O)ccc1OC 10 nM
CC(C)Cc1nc(N2CCOCC2)c(C#N)c2c1CCC2 56 nM
COCCNC(=O)c1snc2ccc(Cl)cc12 49 nM
C#CCN1C(=O)C(O)(CC(=O)c2cc(OC)ccc2OC)c2ccccc21 (stereo not drawn) 13 nM
CC(C)(C)OC(=O)c1c(N)n(CCCN2CCCC2=O)c2nc3ccccc3nc12 6400 nM
CCOC(=O)c1[nH]c2ccc(OC)cc2c1NC(=O)N1CCOCC1 130 nM
CC(C(=O)N1CCOCC1)N1c2cccc3cccc(c23)S1(=O)=O (stereo not drawn) 74 nM
O=c1[nH]c(=O)n(Cc2ccco2)c2c1C(C(F)(F)F)(C(F)(F)F)N=C(c1ccco1)N2 18 nM
CCn1nc(NC(=O)c2ccco2)c2cc3ccc(C)cc3nc21 64 nM
COc1ccc(S(=O)(=O)N2CCN(C(=O)c3cccs3)CC2)cc1OC 3300 nM
Cc1nc(NCc2ccccc2)c(C(N)=O)c2c1COC(C)(C)C2 100 nM
Fc1ccc2nc(-c3ccccc3)nc(SCc3nnc(-c4ccccc4)o3)c2c1 29 nM
CCOc1ccc2nc(N3CCCN(C(=O)Nc4ccccc4C)CC3)c(C#N)cc2c1 16 nM
O=C(Nc1nncs1)c1ccccc1NS(=O)(=O)c1cccs1 530 nM

Max dye-equivalent concentration, inactive:
O=C(C1CCCO1)N1CCC(c2nc3ccccc3[nH]2)CC1 (stereo not drawn)
CCCNS(=O)(=O)c1ccc(CCC(=O)NCc2cccnc2)cc1
Nc1nc(SCCOc2ccccc2)n[nH]1
CCOc1ccccc1NC(=O)CCN1CCN(S(=O)(=O)c2ccc(OC)cc2)CC1
CCC(=O)c1ccc(OCC(O)CN2CC(C)OC(C)C2)cc1 (stereo not drawn)
COc1ccc(C2C(C(=O)Nc3ccccc3OC)=C(C)Nc3nnnn32)c(OC)c1 (stereo not drawn)
c1ccc(CCN2CCN=C2Cc2ccccc2)cc1
Cc1cccc(-c2noc(-c3ccc(F)cc3)n2)c1
O=C(CSc1nc(-c2ccco2)cc(C(F)(F)F)n1)N1CCc2ccccc2C1
COc1ccc(C(CC(=O)O)NC(=O)Cc2ccccc2)cc1 (stereo not drawn)
COC(=O)[C@H](CCSC)NC(=O)Nc1ccc(OC)cc1
CCC(Oc1ccccc1)C(=O)NCc1cccnc1 (stereo not drawn)
COC(=O)Cc1nc2ccccc2[nH]1
c1ccc(-n2ncc3c(N4CCCC4)ncnc32)cc1
CCOC(=O)CSc1nnc(CNc2ccc(F)cc2)o1
Cc1ccc(NC(=O)c2nc[nH]c2C(=O)N2CCCCC2)c(C(=O)c2ccccc2)c1
CN(C(=O)COc1ccccc1)c1nnc(-c2ccncc2)s1
O=C(CSc1nnc(-c2ccco2)o1)NCC(=O)c1ccccc1
O/N=C(\c1ccc2c(c1)OCCO2)C1CCCCC1
CCOC(=O)CSc1nnc(NC(=O)c2cccc(S(=O)(=O)N3CCCCC3)c2)s1
CC(=O)CSc1nnc(CSc2ncccn2)n1C1CCCCC1
CC(C)Cc1ccc(S(=O)(=O)N2CCN(C(=O)c3ccco3)CC2)cc1
CCN1CCN(c2ncnc3c2oc2nc(C)c4c(c23)CC(C)(C)OC4)CC1
COCCNC(=O)CN(C(=O)CCC(=O)Nc1cc(C)on1)c1ccc(C)cc1C
CCCC(=O)Nc1cccc(-c2cn3ccsc3n2)c1
CC(=O)Nc1cccc(Oc2cc(C#N)c(C#N)cc2N2CCOCC2)c1
Cc1ccc2c(CSc3nncs3)cc(=O)oc2c1
O=C(c1ccco1)N1CCN(C(=O)C2CC(c3ccc(Cl)c(Cl)c3)=NO2)CC1 (stereo not drawn)
O=c1c(-c2ccc(F)cc2)nc2cncnc2n1-c1ccccc1
C=CCOc1ccc(/C=N/n2cncn2)cc1OC
COc1cccc(Cn2c(=O)c(-c3ccccc3)nc3cnc(OC)nc32)c1
C=CCn1c(CC(=O)Nc2cccc(OC)c2)nnc1SCC(=O)NC1CCCCC1
CC(C)(C)c1nc(NCC2CCCO2)c2nnn(Cc3ccccc3)c2n1 (stereo not drawn)
Cc1ccnc(SCCn2c(Br)nc3c2c(=O)[nH]c(=O)n3C)n1
CCOC(=O)c1ccc(N2C(=O)CC(N3CC(C)OC(C)C3)C2=O)cc1 (stereo not drawn)
CCOC(=O)c1sc(NC(=S)n2cc(C)cn2)c(C(=O)OCC)c1C
CCOC(=O)CN(C)Cc1c[nH]c2ccccc12
O=C(Nc1nn(Cc2ccccc2F)cc1Br)c1cccs1
Cc1cc(C)nc(NC2=NCC(=O)N2c2ccc(Cl)cc2)n1
Cc1ccc(C(C)C)c(OCc2nnc(SCC(=O)Nc3nccs3)n2C)c1
Cc1ccccc1-n1c(SCC(=O)NCc2cccs2)nnc1-c1ccncc1
CCOC(=O)N1CCN(CC(=O)Nc2cc(C)nn2-c2nc3ccccc3s2)CC1
COC(=O)C1(S(=O)(=O)C2(C(=O)OC)CCCC2)CCCC1
Cc1nc(SCC(=O)Nc2cc(C)on2)c2c(C)c(C)sc2n1
COC(=O)c1ccccc1NC(=O)c1ccccc1NS(C)(=O)=O
C=CCSc1nc2ccccc2[nH]1
O=C(Nc1cccc(F)c1)N1CC2(CCN(C(=O)c3cnccn3)CC2)C1
c1ccc(CCc2nc(-c3ccncc3)no2)cc1
Cc1ccc(C(=O)NCC2CCCO2)o1 (stereo not drawn)
Cc1cc(=O)oc(C)c1C(=O)NC1CC(C)(C)NC(C)(C)C1
Cc1[nH]c(N)nc(=S)c1CCCNc1ccccc1
Cc1noc(C)c1C(=O)NC(C)c1ccc2c(c1)OCO2 (stereo not drawn)
CCC(=O)Nc1cccc(NC(=O)CSc2nnc(-c3ccc(NS(C)(=O)=O)cc3)n2C)c1
N#Cc1ccc(CN2CCCC3(CCN(C(=O)c4ccco4)CC3)C2)cc1
Cc1cn(C2C=CC(CO)O2)c(=O)[nH]c1=O (stereo not drawn)
NC1(C(=O)OCc2ccccc2)CCCC1
CCCOc1ccc(/C(O)=C2/C(=O)C(=O)N(CCN(C)C)C2c2ccc(OC)c(OC)c2)cc1 (stereo not drawn)
Cc1cc(C)c2[nH]c(=O)c(C(c3nnnn3Cc3ccc4c(c3)OCO4)N3CCCC3)cc2c1 (stereo not drawn)
COc1ccc(C(=O)Nc2ccc(S(=O)(=O)Nc3onc(C)c3C)cc2)cc1OC
COC(=O)c1ccc(C2NC(=O)NC(C)=C2C(=O)N(C)C)cc1 (stereo not drawn)
CC(C)OCCCNc1nc2c(c(=O)n(Cc3ccccc3F)c(=O)n2C)n1C
N#Cc1c(N)sc2c1CCN(C(=O)OCc1ccccc1)C2
Cn1nnc2cc(C(=O)NCCC3=CCCCC3)ccc21
O=C(COc1ccccc1F)NC1CC1
O=C(CN1C(=O)NC2(CCCCC2)C1=O)NCCC1=CCCCC1
Cc1ccccc1-c1nc(N(C)Cc2ccco2)c2ccccc2n1
CC(=NCc1ccco1)C1=C(O)c2ccccc2C1=O
CNc1nc(-c2ccccc2OC)nc2ccccc12
COc1ccc2oc(C)c(NC(C)=O)c2c1
CC(=O)c1ccc(-n2nnnc2SCC(=O)N2CCN(C(=O)c3ccco3)CC2)cc1
O=C(Nc1ccc(-c2nnc(-c3ccccc3)o2)cc1)C1CCCO1 (stereo not drawn)
CCc1c(C)nc2ncnn2c1N1CCC(C(=O)NCc2ccc3c(c2)OCO3)CC1
N#Cc1nc(-c2ccc(OCc3ccccc3)cc2)oc1NCCCN1CCOCC1
COCc1nc2ccccc2n1Cc1ccccc1Br
Cc1ccc(-c2noc(CN3CCN(Cc4ccccc4)CC3)n2)cc1
Cn1c(CC(=O)Nc2ccccc2)nnc1SCC(=O)c1ccccc1
CCOC(=O)CSc1nnc(-c2ccco2)n1C
Cc1ccc(-c2nnn(CC(=O)N(CCO)C(C(=O)NC(C)(C)C)c3ccncc3)n2)cc1 (stereo not drawn)
COC(=O)[C@@H](NC(=O)NCc1cccc(OC)c1)C(C)C
Cc1nc2cnc(Oc3cccc(Cl)c3)nc2n(C2CC2)c1=O
Cc1oc2nc(SCC(=O)NCc3cccnc3)nc(N)c2c1C
COc1ccc(OCCCON2C(=O)c3ccccc3C2=O)cc1
Cc1cc(C(=O)OCC(=O)NCc2ccco2)c(C)n1-c1ccccc1
O=C(Nc1ccc(NC(=O)c2cccs2)cn1)c1ccco1
COCCn1c(-c2ccc(OC)c(OC)c2)nc2ccccc21

outcome, inactive:
CCN(CC)CCNC(=O)c1cc(S(C)(=O)=O)ccc1OC
